Assay outcomes as filed in PubChem.
Sampled rows, rich in hits. Any-hit rate of the full collection: about 19%.
DT40 TDP1 CPT: DT40-hTDP1 cell growth loss with CPT; chicken DT40 Tdp1-/-;hTDP1 cells + 20 nM CPT, ATP luminescence, 48 h; Potency, µM (series often up to 46.2 µM), actives largely listed as inhibitors; 12% of 420,000 active; further: nearly all actives have a fitted effect of over 55% in size
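Chicken DT40 Tdp1-/- cells complemented with human TDP1, 400 cells/well, exposed to compounds plus 20 nM camptothecin for at least 48 h at 37 C; viability read as ATP content by CellTiter-Glo luminescence.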
TDP1 cell noCPT: qHTS for Inhibitors of human tyrosyl-DNA phosphodiesterase 1 (TDP1): qHTS in cells in absence of CPT; 15% of 420,000 active; DT40 Tdp1-/- hTDP1 cells, no CPT, ATP luminescence, 48 h; Potency, µM (series often up to 46.2 µM), actives largely listed as inhibitors; further: nearly all actives have a fitted effect of over 55% in size
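Chicken DT40 Tdp1-/- cells complemented with human TDP1, screened without camptothecin (DMSO vehicle only), 400 cells/well. Compounds pin-transferred, cells incubated at 37 °C for at least 48 hr. Growth read as ATP-dependent luminescence (CellTiter-Glo, 30 min at RT).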
HT1080 IDH1KD tx: kills HT-1080 cells with IDH1 knockdown | HT-1080 IDH1 knockdown viability, ATP luminescence, 48 h | Potency, µM (titrated, usually from 46.1 µM), hits mostly cytotoxic | 2% of 360,000 active
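Cytotoxicity counter-line: IDH1KD HT-1080, 48 h, CellTiter-Glo. Curves classed by r2, magnitude and activity.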
IL1B secr inh: inhibitors of inflammasome signaling (IL-1 beta secretion). AID 743279. THP-1 LPS/ATP IL-1B secretion, AlphaLISA, 16 h; active compounds read low. 4.7% of 360,000 active. activity change, % at 57.5 µM; in the data active means activity change below about -50%; inconclusive means mostly about -30% to -49%
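THP-1 cells pretreated 1 hr with compounds (up to 57.5 uM final), then stimulated with LPS (250 ng/mL final) plus ATP (1.25 mM final); secreted IL-1B measured by AlphaLISA after 16 hr, decreased signal indicating inhibition.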
HT1080-NT tox: kills 2HG-producing HT-1080-NT fibrosarcoma cells | HT-1080-NT fibrosarcoma viability, CellTiter-Glo ATP luminescence, 48 h | Potency, µM (titrated, usually from 46.1 µM), most hits filed as cytotoxic | 1.6% of 360,000 active;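 further: NT is the 2HG producing partner of a matched IDH1 knockdown line; nearly all actives have a fitted effect of over 55% in size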
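A 48-hour cytotoxicity screen used HT-1080-NT cells plated 2 hours before compound delivery. ATP-based CellTiter-Glo luminescence measured viability, normalized to DMSO and no-cell controls.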
Numbers stand for hits; . = inactive; ? = inconclusive; / = no result shown; [ ] = another dose, or the depositor's remark. Unless noted, the call rests on the fitted dose curve; in most records, active means well fitted curve in the direction sought with a large enough effect; inconclusive means small, poorly fitted or top-dose-only effect, or another doubt; inactive means no such curve, though single readings can be large; an effect the other way counts as inactive or inconclusive.

SMILES	DT40 TDP1 CPT	TDP1 cell noCPT	HT1080 IDH1KD tx	IL1B secr inh	HT1080-NT tox
Cc1c(C(=O)Nc2cccc(Cl)c2)c2ccccn2c1CCc1ccncc1	?	23µM	?	-189	.
Cc1ccc(S(=O)(=O)CCC(=O)Nc2nc(-c3ccncc3)cs2)cc1	23µM	18µM	.	?	.
CSCCC(NC(=O)c1ccccc1Cl)C(=O)Nc1ccncc1 (stereo unspecified)	.	.	.	.	.
O=C(Nc1cccc(S(=O)(=O)NC2=NCCCCC2)c1)c1cccnc1Cl	.	.	.	.	.
Cc1ccc(/C=C2\SC(=S)N(C3CCS(=O)(=O)C3)C2=O)cc1 (stereo unspecified)	?	14.6µM	.	.	.
Cn1c(-c2ccc(Cl)cc2)cnc1NCc1cc2c(cc1[N+](=O)[O-])OCO2	?	?	.	-82.4	.
COCCCNC(=O)/C(=C\c1cccn1C)NC(=O)c1cccs1	.	.	?	.	.
COCCNC(=O)/C(C#N)=C/C(C)=C/c1ccccc1	.	.	.	-83	?
O=C(O)C(O)(c1ccccc1)C(O)c1ccccc1 (stereo unspecified)	.	.	.	.	.
O=C(Nc1ccc(OC(F)F)c(Cl)c1)Nc1ccc2c(c1)OCO2	?	16µM	?	-79	.
COc1ccc2c(c1)OC[C@H]1[C@H]2N2C(=O)c3cc(Br)ccc3NC(=O)[C@@]2(C)[C@H]1c1ccccc1	.	?	.	.	.
Cc1c(C(=O)NCc2ccccc2Cl)sc2nc(-c3ccc(F)cc3)cn12	?	16µM	/	/	/
Cc1cc(NC(=O)c2cccnc2)ccc1Br	.	.	.	.	.
NS(=O)(=O)c1ccc(NC(=O)CN(C(=O)C(F)(F)F)C2CCCC2)cc1	.	.	.	.	.
CCOC(=O)c1cnc2cc(-c3ccc(Cl)cc3)nn2c1-c1ccccc1	?	13µM	/	/	/
CCN(CC)S(=O)(=O)c1ccc(C)c(NC(=S)N2CCN(c3ccccn3)CC2)c1	18µM	15µM	.	-73	.
O=C(/C=C/NNC(=O)c1ccccc1)c1ccc(Br)cc1	3.3µM	4.6µM	?	.	?
Clc1ccccc1/C=C/C=N/Nc1nc(N2CCOCC2)nc(N2CCOCC2)n1	23µM	23µM	.	.	.
O=C(O)c1ccc(CNS(=O)(=O)c2ccc(Oc3ccccc3Cl)cc2)cc1	.	.	.	.	.
COc1ccc(S(=O)(=O)N(CC(=O)NCC2CCCO2)Cc2ccccc2)cc1C (stereo unspecified)	?	.	.	.	.
CCOc1ccc(C(=O)Nc2cc(-c3nc4ccccc4[nH]3)ccc2C)cc1[N+](=O)[O-]	?	?	.	-50	.
C/C(=N\Nc1ccc([N+](=O)[O-])cc1)c1cccc(N)c1	?	21µM	.	.	.
C=CCn1c(SCC(=O)Nc2ncc(Cc3cc(Cl)ccc3Cl)s2)nnc1-c1ccncc1	.	.	.	.	.
CCCNC(=O)c1c(CSc2ccc(Cl)cc2)noc1C(=O)NCc1ccccc1	?	?	.	?	.
COc1cc(Br)cc(CN2CCN(C=O)CC2)c1O	25.9µM	?	.	.	.
SMILES	DT40 TDP1 CPT	TDP1 cell noCPT	HT1080 IDH1KD tx	IL1B secr inh	HT1080-NT tox
COc1cc(=O)n2c(c1C(=O)N(C)C(C)c1ccco1)CCN(C(=O)c1ccc(C(C)=O)cc1)CC2 (stereo unspecified)	.	.	/	/	/
CCNc1ccc(Br)cc(C(=O)/C=C/c2ccc(Cl)cc2Cl)c1=O	10.3µM	9.2µM	?	-97.8	?
CC(C)NC(=O)C1C(c2ccccc2)=Nc2ccccc2N1C(=O)c1cc(Cl)cc(Cl)c1 (stereo unspecified)	23µM	?	16µM	.	16µM
O=S(=O)(c1ccccc1)N1CCN(c2nc(-c3cccs3)nc3ccccc23)CC1	13µM	?	/	/	/
O=C(CCC(=O)N1Cc2ccccc2Oc2ncccc21)NCc1cccc(Cl)c1	?	.	/	/	/
CC(=O)Nc1c(C)nn(-c2ccccc2)c1N1CCC(C(=O)Nc2ccc(F)cc2Cl)CC1	.	.	/	/	/
COc1cc(O)c(C(CC(=O)N2CCN(c3ccccc3)CC2)c2ccc3c(c2)OCO3)c(OC)c1 (stereo unspecified)	?	?	.	.	.
CC(=O)Nc1ccc(NC(=O)CS(=O)(=O)c2cn(CC(=O)N3CCCC3)c3ccccc23)cc1	.	.	.	.	.
CCOc1cccc(C2CC(=O)Nc3cc(OC)c(OC)cc32)c1 (stereo unspecified)	?	?	.	.	.
CCOC(=O)CSc1nnc(SCCN2C(=O)c3ccccc3C2=O)s1	.	.	.	.	.
COc1cccc(CNC(=O)c2cc(Sc3cccc(Cl)c3)nc3ccccc23)c1	?	14.6µM	/	/	/
COC(=O)c1ccc(COC(=O)C(NC(=O)Cc2ccccc2)C(C)C)cc1 (stereo unspecified)	.	16µM	.	.	.
CCOc1ccccc1CNC(=O)c1sc2ncccc2c1-n1cccc1	15µM	16µM	/	/	/
CC[C@@H](C)[C@H](CNC)NC[C@@H](Cc1cccc2ccccc12)NCCc1cccc(C(F)(F)F)c1	23.1µM	?	?	.	?
Nc1ccccc1C(=O)NC(=O)Nc1ccc(Oc2ncc(Br)cn2)c(Cl)c1	0.0052µM	0.018µM	?	.	?
COc1ccc(-c2cccc(CCC(=O)N3CCN(c4cc(C)ccc4C)CC3)c2)cc1	?	?	.	.	.
Cc1ccc(CNC(=O)CSc2ncc(C(=O)Nc3ccccc3)c(=O)n2C)cc1	12µM	15µM	.	.	.
CC(=O)Nc1ccc(Nc2cc(C)nc3c(-c4ccc(Cl)cc4)cnn23)cc1	18.4µM	23.1µM	?	.	.
O=c1[nH]c2ccccc2n1C1=CCCC1	.	?	.	.	.
S=C(NCCc1ccccc1)Nc1ccc(Nc2ccccc2)cc1	16.4µM	?	?	?	?
CCCc1ccc(S(=O)(=O)N2CCC(c3nnnn3-c3ccc(OC)cc3)CC2)cc1	.	.	/	/	/
CCn1c2ccccc2c2cc(NC(=O)CCCN3C(=O)CCC3=O)ccc21	?	?	.[9.24 µM]	.	.
O=C(NCc1ccccc1)C(C1CC1)n1c(Cc2cc(F)cc(F)c2)nc2ccccc21 (stereo unspecified)	?	18µM	.	.	.
COCCNc1ncnc2ccc(-c3cccc(OC)c3)cc12	?	23µM	/	/	/
COc1ccccc1/C=C/C(=O)NCCC1=CCCCC1	.	.	.	-50.1	.
O=c1[nH]cc(S(=O)(=O)N2CCOCC2)c(=O)[nH]1	.	.	.	.	.
CCOC(=O)/C(=C/c1c[nH]c2ccccc12)NC(C)=O	.	.	.	.	.
